In publication PMC7862700, “An all-to-all approach to the identification of sequence-specific readers for epigenetic DNA modifications on cytosine”:

Tests used:
Assay in all cases: DAPPL (digital affinity profiling via proximity ligation, sequencing); 10 mM Tris-HCl pH 7.5, 50 mM NaCl, 1 mM DTT, 4% glycerol, room temperature, 30 min; GST-TFs on glutathione beads, 16-mer random dsDNA library, 0.1% formaldehyde crosslink after washing; high values mean tight binding
ELK1 = molecular target: T1, ELK1 (Homo sapiens, UniProt P19419 1-428); settings: protein: recombinant; tags: N-terminal GST; dsDNA, one strand shown
T1 sequence: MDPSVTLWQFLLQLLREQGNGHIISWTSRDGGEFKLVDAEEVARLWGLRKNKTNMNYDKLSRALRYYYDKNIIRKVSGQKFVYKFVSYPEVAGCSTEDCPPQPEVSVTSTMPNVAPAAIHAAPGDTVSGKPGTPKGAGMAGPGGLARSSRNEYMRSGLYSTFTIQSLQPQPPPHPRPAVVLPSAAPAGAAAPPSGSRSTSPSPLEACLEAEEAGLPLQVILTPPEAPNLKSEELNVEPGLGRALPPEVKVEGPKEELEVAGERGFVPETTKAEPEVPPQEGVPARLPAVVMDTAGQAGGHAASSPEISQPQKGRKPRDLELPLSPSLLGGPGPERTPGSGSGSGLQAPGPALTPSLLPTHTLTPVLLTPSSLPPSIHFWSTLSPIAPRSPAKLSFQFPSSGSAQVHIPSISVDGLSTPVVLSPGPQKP
Method in brief: (§1)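 Yeast served to express human transcription factors as GST fusions, which were then captured on glutathione beads and labelled with DNA barcodes. Pooled with a tag-only sample, they were incubated with 200 nmole of a 16-mer random double-stranded DNA library for 30 min at room temperature in Tris/NaCl/DTT/glycerol buffer, washed, crosslinked with 0.1% formaldehyde, ligated by proximity, amplified by PCR and sequenced. Dividing each hexamer's read frequency for a factor by its frequency for the tag-only sample gives the binding signal.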

GABPA = molecular target: T2, GABPA (Homo sapiens, UniProt Q06546 1-454); settings: protein: recombinant; tags: N-terminal GST; dsDNA, one strand shown
T2 sequence: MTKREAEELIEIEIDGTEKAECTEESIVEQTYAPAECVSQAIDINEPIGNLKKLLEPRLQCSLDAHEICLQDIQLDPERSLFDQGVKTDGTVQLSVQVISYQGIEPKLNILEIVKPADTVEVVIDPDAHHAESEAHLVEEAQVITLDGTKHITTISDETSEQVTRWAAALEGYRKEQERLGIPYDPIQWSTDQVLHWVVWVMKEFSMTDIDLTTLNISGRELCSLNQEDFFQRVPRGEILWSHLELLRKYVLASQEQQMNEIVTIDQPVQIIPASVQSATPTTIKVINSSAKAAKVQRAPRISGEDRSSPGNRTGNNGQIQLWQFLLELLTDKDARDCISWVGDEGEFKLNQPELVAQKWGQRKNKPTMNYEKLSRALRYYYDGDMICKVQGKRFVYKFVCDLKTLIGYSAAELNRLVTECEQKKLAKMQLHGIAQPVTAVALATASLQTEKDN
Method in brief: as §1

ELF1 = ELF1 (Homo sapiens, UniProt P32519 1-619); settings: protein: recombinant; tags: N-terminal GST; dsDNA, one strand shown
Method in brief: as §1

EHF = molecular target: T3, EHF (Homo sapiens, UniProt Q9NZC4 1-300); settings: protein: recombinant; tags: N-terminal GST; dsDNA, one strand shown
T3 sequence: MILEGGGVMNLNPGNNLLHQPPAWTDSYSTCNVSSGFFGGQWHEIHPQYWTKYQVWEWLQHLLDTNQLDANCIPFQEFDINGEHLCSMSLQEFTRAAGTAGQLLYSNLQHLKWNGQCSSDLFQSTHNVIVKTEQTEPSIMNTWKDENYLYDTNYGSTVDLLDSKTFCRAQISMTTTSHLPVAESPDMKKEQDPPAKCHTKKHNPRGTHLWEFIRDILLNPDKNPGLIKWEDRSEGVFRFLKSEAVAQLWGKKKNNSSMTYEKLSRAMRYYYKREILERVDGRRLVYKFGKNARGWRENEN
Method in brief: as §1

FEV = molecular target: T4, FEV (Homo sapiens, UniProt Q99581 1-238); settings: protein: recombinant; tags: N-terminal GST; dsDNA, one strand shown
T4 sequence: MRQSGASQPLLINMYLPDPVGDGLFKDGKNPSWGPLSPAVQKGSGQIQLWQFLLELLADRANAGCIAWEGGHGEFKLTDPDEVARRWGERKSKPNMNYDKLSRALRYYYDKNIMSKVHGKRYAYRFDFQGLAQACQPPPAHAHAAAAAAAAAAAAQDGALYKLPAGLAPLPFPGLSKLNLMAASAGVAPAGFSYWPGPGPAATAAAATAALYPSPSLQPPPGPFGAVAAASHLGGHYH
Method in brief: as §1

HSF1 = HSF1 (Homo sapiens, UniProt Q00613 1-529); settings: protein: recombinant; tags: N-terminal GST; chain copies: 3; dsDNA, one strand shown
Method in brief: as §1

SPIC = molecular target: T5, SPIC (Homo sapiens, UniProt Q8N5J4 1-248); settings: protein: recombinant; tags: N-terminal GST; dsDNA, one strand shown
T5 sequence: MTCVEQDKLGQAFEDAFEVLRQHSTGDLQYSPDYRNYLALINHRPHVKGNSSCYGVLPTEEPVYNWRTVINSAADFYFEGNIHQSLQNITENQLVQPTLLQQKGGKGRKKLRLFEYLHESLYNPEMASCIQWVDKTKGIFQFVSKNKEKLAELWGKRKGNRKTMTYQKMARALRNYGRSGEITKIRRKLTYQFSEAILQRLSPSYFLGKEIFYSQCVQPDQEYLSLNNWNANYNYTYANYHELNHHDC
Method in brief: as §1

ELF4 = ELF4 (Homo sapiens, UniProt Q99607 1-663); settings: protein: recombinant; tags: N-terminal GST; dsDNA, one strand shown
Method in brief: as §1

ETV2 = molecular target: T6, ETV2 (Homo sapiens, UniProt O00321 1-342); settings: protein: recombinant; tags: N-terminal GST; dsDNA, one strand shown
T6 sequence: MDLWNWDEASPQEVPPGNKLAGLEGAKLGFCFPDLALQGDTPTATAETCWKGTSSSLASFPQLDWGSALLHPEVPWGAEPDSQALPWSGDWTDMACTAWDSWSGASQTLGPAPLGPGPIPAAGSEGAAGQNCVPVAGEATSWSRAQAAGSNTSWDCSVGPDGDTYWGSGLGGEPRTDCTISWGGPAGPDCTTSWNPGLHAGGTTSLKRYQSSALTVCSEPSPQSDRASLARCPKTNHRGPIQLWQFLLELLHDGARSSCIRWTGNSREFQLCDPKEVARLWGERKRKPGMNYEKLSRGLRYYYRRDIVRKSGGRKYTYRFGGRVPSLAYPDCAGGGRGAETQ
Method in brief: as §1

ELF3 = molecular target: T7, ELF3 (Homo sapiens, UniProt P78545 1-371); settings: protein: recombinant; tags: N-terminal GST; dsDNA, one strand shown
T7 sequence: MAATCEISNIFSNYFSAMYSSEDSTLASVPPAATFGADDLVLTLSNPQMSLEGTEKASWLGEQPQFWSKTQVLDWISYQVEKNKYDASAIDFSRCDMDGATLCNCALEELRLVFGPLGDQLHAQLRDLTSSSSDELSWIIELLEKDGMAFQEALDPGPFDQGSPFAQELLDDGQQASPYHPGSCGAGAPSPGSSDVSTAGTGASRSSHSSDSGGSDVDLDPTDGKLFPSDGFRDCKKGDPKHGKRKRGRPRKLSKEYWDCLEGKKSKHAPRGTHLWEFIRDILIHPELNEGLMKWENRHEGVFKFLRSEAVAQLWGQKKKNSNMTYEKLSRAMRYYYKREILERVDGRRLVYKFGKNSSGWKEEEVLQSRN
Method in brief: as §1

ETV1 = ETV1 (Homo sapiens, UniProt P50549 1-477); settings: protein: recombinant; tags: N-terminal GST; dsDNA, one strand shown
Method in brief: as §1

ETV3 = molecular target: T8, ETV3 (Homo sapiens, UniProt P41162-2 1-143); settings: protein: recombinant; tags: N-terminal GST; dsDNA, one strand shown
T8 sequence: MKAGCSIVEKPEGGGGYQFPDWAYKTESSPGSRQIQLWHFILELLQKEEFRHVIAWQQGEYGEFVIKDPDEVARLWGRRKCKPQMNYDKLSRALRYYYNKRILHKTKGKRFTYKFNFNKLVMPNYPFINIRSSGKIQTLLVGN
Method in brief: as §1

Chain of ETV1 (P50549 whole entry): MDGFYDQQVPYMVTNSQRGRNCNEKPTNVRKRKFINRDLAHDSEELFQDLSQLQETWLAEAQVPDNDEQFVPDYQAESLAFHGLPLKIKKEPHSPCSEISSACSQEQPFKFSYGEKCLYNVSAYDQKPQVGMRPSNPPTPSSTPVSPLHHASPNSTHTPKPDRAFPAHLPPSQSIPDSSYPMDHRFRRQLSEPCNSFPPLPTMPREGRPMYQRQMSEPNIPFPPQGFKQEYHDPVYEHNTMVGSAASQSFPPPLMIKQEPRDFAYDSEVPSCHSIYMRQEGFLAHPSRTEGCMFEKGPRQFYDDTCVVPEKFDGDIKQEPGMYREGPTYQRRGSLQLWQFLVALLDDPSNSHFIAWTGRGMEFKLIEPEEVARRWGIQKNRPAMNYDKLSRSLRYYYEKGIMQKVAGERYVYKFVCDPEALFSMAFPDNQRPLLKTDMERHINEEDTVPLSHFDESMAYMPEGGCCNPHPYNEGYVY
Chain of ELF1 (P32519 whole entry): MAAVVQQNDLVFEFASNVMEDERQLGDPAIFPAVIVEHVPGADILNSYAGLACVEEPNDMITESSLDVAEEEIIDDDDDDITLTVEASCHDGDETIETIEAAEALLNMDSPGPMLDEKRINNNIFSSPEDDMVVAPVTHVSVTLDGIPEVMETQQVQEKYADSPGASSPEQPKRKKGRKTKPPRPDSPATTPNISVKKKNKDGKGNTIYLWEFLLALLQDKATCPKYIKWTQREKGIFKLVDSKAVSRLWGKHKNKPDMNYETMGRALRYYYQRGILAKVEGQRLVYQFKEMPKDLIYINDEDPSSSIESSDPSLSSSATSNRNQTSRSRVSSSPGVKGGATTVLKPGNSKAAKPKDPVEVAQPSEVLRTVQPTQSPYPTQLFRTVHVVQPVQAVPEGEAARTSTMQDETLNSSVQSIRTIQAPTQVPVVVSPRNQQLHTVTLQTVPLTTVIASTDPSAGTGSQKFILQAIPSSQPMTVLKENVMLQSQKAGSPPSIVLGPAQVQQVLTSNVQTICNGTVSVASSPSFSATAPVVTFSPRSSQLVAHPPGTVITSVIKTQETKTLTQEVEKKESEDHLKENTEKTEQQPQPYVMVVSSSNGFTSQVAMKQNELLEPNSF
Chain of HSF1 (Q00613 whole entry): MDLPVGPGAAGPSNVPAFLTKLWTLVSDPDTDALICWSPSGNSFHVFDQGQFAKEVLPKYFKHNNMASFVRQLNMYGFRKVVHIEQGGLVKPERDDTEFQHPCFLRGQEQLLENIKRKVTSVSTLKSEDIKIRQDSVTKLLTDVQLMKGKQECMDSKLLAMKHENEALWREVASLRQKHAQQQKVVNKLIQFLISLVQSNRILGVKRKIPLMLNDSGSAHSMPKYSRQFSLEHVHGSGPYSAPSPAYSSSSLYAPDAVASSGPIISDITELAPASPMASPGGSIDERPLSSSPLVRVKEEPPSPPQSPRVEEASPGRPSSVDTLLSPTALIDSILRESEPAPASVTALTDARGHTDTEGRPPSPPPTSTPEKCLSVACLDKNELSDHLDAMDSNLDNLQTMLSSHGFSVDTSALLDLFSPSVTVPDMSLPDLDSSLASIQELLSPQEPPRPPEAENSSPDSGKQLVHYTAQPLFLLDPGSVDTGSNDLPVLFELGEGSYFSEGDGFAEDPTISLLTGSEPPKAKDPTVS
Chain of ELF4 (Q99607 whole entry): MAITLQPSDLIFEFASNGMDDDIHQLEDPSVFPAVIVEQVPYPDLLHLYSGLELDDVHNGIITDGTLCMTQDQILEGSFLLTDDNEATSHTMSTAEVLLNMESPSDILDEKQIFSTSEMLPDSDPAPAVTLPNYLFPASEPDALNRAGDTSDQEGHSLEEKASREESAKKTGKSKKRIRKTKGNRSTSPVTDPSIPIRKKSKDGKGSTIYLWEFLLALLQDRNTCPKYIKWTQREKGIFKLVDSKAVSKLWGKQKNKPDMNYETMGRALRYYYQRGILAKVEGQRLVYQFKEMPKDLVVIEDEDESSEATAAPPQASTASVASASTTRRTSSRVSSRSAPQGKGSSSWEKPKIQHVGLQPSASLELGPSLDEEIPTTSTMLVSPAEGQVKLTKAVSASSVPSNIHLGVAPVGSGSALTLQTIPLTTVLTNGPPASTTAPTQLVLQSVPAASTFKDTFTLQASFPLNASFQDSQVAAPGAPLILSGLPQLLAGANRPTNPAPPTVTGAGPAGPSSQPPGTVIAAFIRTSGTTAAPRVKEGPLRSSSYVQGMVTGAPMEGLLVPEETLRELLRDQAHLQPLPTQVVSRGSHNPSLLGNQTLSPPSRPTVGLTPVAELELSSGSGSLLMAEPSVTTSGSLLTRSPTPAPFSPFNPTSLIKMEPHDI

Q: Which results are given for CAGACT?
A: binding signal (ELK1): 1.01 fold enrichment (6-mer frequency, TF over GST control); binding signal (GABPA): 1.06 fold enrichment (6-mer frequency, TF over GST control); binding signal (ELF1): 1.02 fold enrichment (6-mer frequency, TF over GST control); binding signal (EHF): 1.05 fold enrichment (6-mer frequency, TF over GST control); binding signal (FEV): 1 fold enrichment (6-mer frequency, TF over GST control); binding signal (HSF1): 1.06 fold enrichment (6-mer frequency, TF over GST control); binding signal (SPIC): 1.05 fold enrichment (6-mer frequency, TF over GST control); binding signal (ELF4): 1.07 fold enrichment (6-mer frequency, TF over GST control); binding signal (ETV2): 1.04 fold enrichment (6-mer frequency, TF over GST control); binding signal (ELF3): 1.04 fold enrichment (6-mer frequency, TF over GST control); binding signal (ETV1): 1.05 fold enrichment (6-mer frequency, TF over GST control); binding signal (ETV3): 1.01 fold enrichment (6-mer frequency, TF over GST control)
